# Tb PYK inh – T. brucei pyruvate kinase inhibition. Q57TT1. 410,000 compounds, 0.12% hits. AID 624173. Potency, µM (highest dose often 76.8 µM), for inactives: top-dose activity, negative = inhibition, most hits filed as inhibitors. TbPYK enzyme, Kinase-Glo Plus ATP luminescence, 45 min; also: potency is read from the fitted curve at half-maximal effect; % is scaled to controls: 0 for no effect and ±100 for the full control effect; nearly all actives have a fitted effect of over 50% in size
#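 Luminescent Kinase-Glo Plus end-point after 45 min room-temperature reaction of T. brucei pyruvate kinase started with 130 uM ADP (final). Buffer TEA 50 mM pH 7.2 with KCl, MgCl2, BSA, Tween-20; titration-based qHTS with fitted concentration-effect curves.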
# RE007 growth inh – less growth of the S. pombe RE007 Vpr strain. S. pombe RE007 Vpr strain, BacTiter-Glo ATP luminescence, 24 h. Potency, µM (top dose mostly 92.2 µM), for the others: at the top dose activity change, negative = less growth, most hits filed as inhibitors. 360,000 compounds, 0.21% hits. AID 651644; active = well fitted falling curve with a large enough effect; inconclusive = small, poorly fitted or top-dose-only effect; inactive = no such curve, though single readings can be large or run the other way; also: potency is read from the fitted curve at half-maximal effect; % is scaled to controls: 0 for no effect and ±100 for the full control effect; nearly all actives have a fitted effect of over 50% in size
#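 Fission yeast strain RE007, carrying one chromosomally integrated HIV-1 vpr copy, was seeded at OD 0.01 in PMG+AL medium with 23 nL pinned compound. After 24 h at 30 °C and 99% humidity, viability was read by BacTiter-Glo luminescence.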
# FBPA Giardia inh – blocks Giardia fructose-bisphosphate aldolase activity; A8B2U2; 290,000 compounds, 0.71% hits; Potency, µM (top dose mostly 59.6 µM), without a hit: top-dose activity, negative = inhibition, most hits filed as inhibitors; purified Giardia FBPA; AID 2451; also: potency is read from the fitted curve at half-maximal effect; % is scaled to controls: 0 for no effect and ±100 for the full control effect; nearly all actives have a fitted effect of over 55% in size
# Target sequence (A8B2U2 whole entry, looked up): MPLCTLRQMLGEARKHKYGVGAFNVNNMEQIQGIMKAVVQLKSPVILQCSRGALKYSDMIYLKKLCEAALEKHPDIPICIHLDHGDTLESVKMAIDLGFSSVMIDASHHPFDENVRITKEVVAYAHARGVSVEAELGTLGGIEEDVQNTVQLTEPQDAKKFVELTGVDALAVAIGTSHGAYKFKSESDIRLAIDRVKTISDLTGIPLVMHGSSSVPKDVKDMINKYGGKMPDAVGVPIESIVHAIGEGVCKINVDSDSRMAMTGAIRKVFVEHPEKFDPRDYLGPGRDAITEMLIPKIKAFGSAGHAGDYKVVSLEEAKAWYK
#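 40 nM FBPA preincubated 10 min at RT with compound (up to 57.5 uM final), then substrate plus GAPDH/TPI/NAD/arsenate coupling and diaphorase/resazurin added. Fluorescence read after 20 min at RT, 525/598 nm.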
# Shiga inhibitor – inhibitors of Shiga toxin in Vero cells | 290,000 compounds, 9.2% hits | Vero cells, Shiga toxin protein synthesis inhibition reporter | AID 2315 | inhibition, % at 38.7 µM; in the data active = inhibition mostly above about 28%, no sharp cut-off; inactive = mostly below about 43%; also: 0% is about no effect
# CHX counter – affects cycloheximide protein synthesis inhibition readout, counter-screen | max response, % | cell reporter, cycloheximide protein synthesis inhibition counterscreen | 300,000 compounds, 12% hits | AID 2314; in the data active = max response mostly above about 13%, no sharp cut-off; inactive = mostly below about 14%; also: read at 38.3 µM for the half of the compounds with a filed dose; 0% is about no effect
# LmPK inh – blocks Leishmania mexicana pyruvate kinase activity; purified LmPK, Kinase-Glo ATP luminescence, 1 h; Potency, µM (series often up to 57.5 µM), for the others: at the top dose activity change, negative = inhibition, actives largely listed as inhibitors; 290,000 compounds, 0.37% hits; also: potency is read from the fitted curve at half-maximal effect; % is scaled to controls: 0 for no effect and ±100 for the full control effect
#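 0.1 nM LmPK, 0.5 mM PEP, 0.1 mM ADP; 50 mM imidazole pH 7.2, 7 mM MgCl2, 50 mM KCl; 1 h RT. Kinase-Glo luminescence readout, normalized to no-enzyme (full inhibition) and uninhibited wells.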
# * = called active by the depositor; ? = inconclusive; / = no result shown. This is one part of a sample in which hits are shown more often than they occur. Unless noted, calls follow the shape of the dose curve; as a rule, active = well fitted curve in the direction sought with a large enough effect; inconclusive = small, poorly fitted or top-dose-only effect, or another doubt; inactive = no such curve, though single readings can be large; an effect the other way counts as inactive or inconclusive.
SMILES,Tb PYK inh,RE007 growth inh,FBPA Giardia inh,Shiga inhibitor,CHX counter,LmPK inh
CCc1ccc(C(=O)NNc2ccccc2F)cc1,8%,208%,2%,71*,36*,-5%
CCc1cccc(NC(=O)c2ccc(Br)o2)c1,2%,?,-10%,105*,23*,-5%
COc1ccc(C(=O)N/N=C(\C)CC(=O)Nc2cccc(C(F)(F)F)c2)cc1,-3%,4%,-27%,81*,39*,7%
O=C(Nc1ccc(O)c2c(=O)cc(-c3ccccc3Cl)oc12)c1ccc(Cl)cc1Cl,1%,-11%,2%,-11,-2,4%
CN(C)S(=O)(=O)c1cccc(COC(=O)c2ccc(Cl)cc2O)c1,-4%,5%,1%,106*,45*,1%
CN(C(=O)c1ccc(OC2CCN(Cc3ccccn3)CC2)cc1)C1CCCCC1,6%,-7%,/,22,21*,-10%
Cc1ccc(C(C)C)cc1-n1nnc(-c2cccc(Cc3ccc4ccccc4c3)c2)c1C(C)O (configuration not stated),3%,-11%,/,/,/,/
Cc1cc(=O)oc(C)c1C(=O)NCc1ccco1,0%,-6%,-13%,14,-4,3%
C=CCc1cccc(CNc2nc3ccccc3n2C)c1O,3%,-19%,-4%,41,12,11%
O=C(Nc1ccc(N2CCCC2)c(Cl)c1)c1ccco1,-3%,?,-18%,92*,32*,-20%
CCCCCCCCCCCCOC1OC(CO)C(O)C(O)C1NC(C)=O (configuration not stated),0%,7%,11%,15,5,-3%
Cc1nn(C)c(C)c1S(=O)(=O)Nc1ccc2c(c1)OCO2,1%,-7%,-10%,32,15,2%
O=C(CCc1nnc(-c2ccsc2)o1)N1CCCCC1CCn1ccnc1 (configuration not stated),-9%,-3%,0%,21,6,6%
O=C(CSCc1cccc(CSCC(=O)Nc2ccccc2)n1)Nc1ccccc1,2%,24%,0%,-5,-2,9%
Cc1ccn2c(C(C)O)nnc2c1 (configuration not stated),0%,-10%,/,/,/,/
O=C(CNC(=O)c1ccco1)OCc1ccccc1F,3%,7%,/,/,/,/
CN(C)c1ccc(/C=N/N=C(N)N)cc1[N+](=O)[O-],0%,2%,-5%,3,-1,0%
CCOc1ccc(S(=O)(=O)c2c(C(=O)c3ccc(C)cc3)cnc3cc4c(cc23)OCCO4)cc1,-2%,15%,-1%,16,4,-2%
CCOC(=O)c1ccc2nc(NC(=O)C(C)C)sc2c1,1%,13%,-1%,59*,44*,-2%
O=C(NC1CCCc2ccccc21)c1ccc2c(c1)sc1nc(-c3ccccc3)cn12 (configuration not stated),0%,/,/,/,/,/
O=C(CNCCC1=CCCCC1)Nc1ccc(N2CCCCCC2)cc1,-9%,3%,?,21,16*,-1%
N#Cc1c2n(c3c(=S)nc[nH]c13)CCCCC2,?,-1%,?,-15,-1,22µM*
O=C1CN(C(=O)c2ccc(S(=O)(=O)N3CCCC3)cc2)C(c2ccc(F)cc2)c2cc(Br)ccc2N1 (configuration not stated),0%,/,/,/,/,/
COc1ccc2c(c1)CC/C(=C/c1ccccn1)C2=O,-8%,?,-5%,100*,55*,-14%
O=c1c2c(nc3cc(-c4ccc(F)cc4)[nH]n13)CCCC2,1%,12%,-18%,74*,39*,-15%
SMILES,Tb PYK inh,RE007 growth inh,FBPA Giardia inh,Shiga inhibitor,CHX counter,LmPK inh
Cc1cccc(N2CC(C(=O)Nc3ccc4c(c3)OCCO4)CC2=O)c1C (configuration not stated),-5%,12%,1%,71*,11,-1%
O=C(c1cnn(-c2ccccc2)c1)c1cc(F)ccc1O,1%,-8%,-1%,83*,43*,-2%
Cc1ccc(OCc2cc(C(=O)N3CCN(C)C[C@@H]3c3ccccc3)no2)cc1C,4%,6%,14%,123*,75*,5%
Cc1cc(C(=O)Nc2ccc(F)cc2F)on1,3%,-10%,-4%,6,15*,1%
COc1ccc(OCc2cnc(Cl)s2)cc1,-7%,10%,7%,60*,29*,-1%
Cc1ccc(C2OC(=O)C=C2c2ccccc2)cc1 (configuration not stated),9%,-8%,/,/,/,/
